Reference: the supplement of paper PMC10849652
The full data set covers some 7,900 targets. This sample favours those with a hit. About 0.6% of all pairs of compound and target were hits.

Compound: C1COCCN1CCN2C3=CC=CC=C3N=C2NC(=O)C4=CC(=CC=C4)[N+](=O)[O-] [IRAK-1-4 Inhibitor I]
Assay: log2 fold change, soluble protein after heating vs DMSO (PISA); higher = thermal stabilisation; K562 cells, 10 uM, 30 min; active = over 0.2 and 3.5 SD of the protein, either way, in both replicates (recomputed)
Method in brief: (§1)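 Values are thermal stability changes relative to control samples and are taken from duplicates. They are stated as log2 fold changes. Before quantification by TMTpro 16plex LC-MS/MS with equalised channel sums, K562 cells at 2×10^6 cells/mL were treated with 10 μM compound for 30 min, heated in aliquots for 3 min across 48°C-58°C, pooled, extracted in PBS with 0.5% NP-40 at 4°C, and centrifuged at 21,000xg for 90 min to give the soluble supernatant.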

Chain of UniProt Q8TC12 (Q8TC12 whole entry, looked up): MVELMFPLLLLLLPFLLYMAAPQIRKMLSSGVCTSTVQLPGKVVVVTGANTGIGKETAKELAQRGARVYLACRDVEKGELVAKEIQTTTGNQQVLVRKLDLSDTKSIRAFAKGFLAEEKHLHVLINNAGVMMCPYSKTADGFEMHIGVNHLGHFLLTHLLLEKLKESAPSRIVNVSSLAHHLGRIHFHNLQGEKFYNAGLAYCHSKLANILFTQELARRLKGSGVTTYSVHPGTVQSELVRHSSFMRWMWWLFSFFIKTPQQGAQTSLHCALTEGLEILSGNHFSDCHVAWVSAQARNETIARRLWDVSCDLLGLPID
Chain of UniProt P54136 (P54136 whole entry, looked up): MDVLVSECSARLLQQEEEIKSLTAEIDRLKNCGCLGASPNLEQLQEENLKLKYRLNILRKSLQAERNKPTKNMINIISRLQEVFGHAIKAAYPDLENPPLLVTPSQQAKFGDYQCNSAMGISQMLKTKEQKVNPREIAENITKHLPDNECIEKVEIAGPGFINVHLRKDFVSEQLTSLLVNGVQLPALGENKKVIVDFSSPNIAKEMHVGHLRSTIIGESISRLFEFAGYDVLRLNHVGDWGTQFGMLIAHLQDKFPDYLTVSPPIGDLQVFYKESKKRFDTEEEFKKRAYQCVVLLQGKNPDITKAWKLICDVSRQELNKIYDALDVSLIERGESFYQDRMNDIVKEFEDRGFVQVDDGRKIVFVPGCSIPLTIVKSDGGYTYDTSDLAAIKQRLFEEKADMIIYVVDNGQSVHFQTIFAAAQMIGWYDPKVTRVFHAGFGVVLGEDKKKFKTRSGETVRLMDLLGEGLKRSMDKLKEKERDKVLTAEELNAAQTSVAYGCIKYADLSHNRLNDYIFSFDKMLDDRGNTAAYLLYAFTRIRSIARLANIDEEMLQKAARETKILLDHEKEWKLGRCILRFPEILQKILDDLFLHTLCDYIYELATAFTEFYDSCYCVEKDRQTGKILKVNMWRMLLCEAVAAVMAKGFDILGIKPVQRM
Chain of UniProt P27694 (P27694 whole entry, looked up): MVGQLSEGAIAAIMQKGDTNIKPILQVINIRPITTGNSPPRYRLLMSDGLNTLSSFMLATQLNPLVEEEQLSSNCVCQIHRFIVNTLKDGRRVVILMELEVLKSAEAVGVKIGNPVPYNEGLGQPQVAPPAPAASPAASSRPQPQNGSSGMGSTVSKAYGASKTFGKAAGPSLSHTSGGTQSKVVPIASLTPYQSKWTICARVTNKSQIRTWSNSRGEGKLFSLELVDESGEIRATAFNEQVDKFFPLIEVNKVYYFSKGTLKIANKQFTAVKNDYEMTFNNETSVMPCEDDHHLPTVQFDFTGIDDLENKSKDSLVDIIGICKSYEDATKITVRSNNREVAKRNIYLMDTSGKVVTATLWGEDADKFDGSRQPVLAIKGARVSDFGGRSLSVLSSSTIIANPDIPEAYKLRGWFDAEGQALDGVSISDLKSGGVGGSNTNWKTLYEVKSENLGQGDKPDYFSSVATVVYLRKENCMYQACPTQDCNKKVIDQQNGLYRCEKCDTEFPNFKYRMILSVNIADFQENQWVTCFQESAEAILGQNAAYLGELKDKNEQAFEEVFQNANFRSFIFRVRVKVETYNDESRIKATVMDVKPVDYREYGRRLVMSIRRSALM
Chain of UniProt Q99643 (Q99643 whole entry, looked up): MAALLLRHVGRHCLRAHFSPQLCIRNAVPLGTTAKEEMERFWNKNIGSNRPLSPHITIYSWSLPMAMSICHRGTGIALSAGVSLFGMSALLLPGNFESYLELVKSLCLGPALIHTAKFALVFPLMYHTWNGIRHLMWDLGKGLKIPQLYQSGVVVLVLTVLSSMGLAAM
Chain of UniProt Q6NUM9 (Q6NUM9 whole entry, looked up): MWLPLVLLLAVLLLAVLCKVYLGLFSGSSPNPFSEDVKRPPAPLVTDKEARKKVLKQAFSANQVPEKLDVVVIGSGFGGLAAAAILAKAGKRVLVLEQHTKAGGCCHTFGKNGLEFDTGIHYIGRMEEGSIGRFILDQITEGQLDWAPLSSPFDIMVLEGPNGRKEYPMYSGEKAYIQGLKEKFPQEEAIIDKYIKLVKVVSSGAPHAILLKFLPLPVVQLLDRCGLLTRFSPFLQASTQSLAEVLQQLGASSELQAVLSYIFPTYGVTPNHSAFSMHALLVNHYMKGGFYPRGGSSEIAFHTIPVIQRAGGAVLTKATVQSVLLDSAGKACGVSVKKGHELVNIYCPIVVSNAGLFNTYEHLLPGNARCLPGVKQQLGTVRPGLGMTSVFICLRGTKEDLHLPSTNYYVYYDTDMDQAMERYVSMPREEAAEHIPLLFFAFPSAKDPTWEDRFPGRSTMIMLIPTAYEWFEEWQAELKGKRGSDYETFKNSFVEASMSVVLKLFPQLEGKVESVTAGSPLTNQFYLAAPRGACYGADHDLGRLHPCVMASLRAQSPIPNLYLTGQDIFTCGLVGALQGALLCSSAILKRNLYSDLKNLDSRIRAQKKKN
Chain of UniProt Q96DM3 (Q96DM3 whole entry, looked up): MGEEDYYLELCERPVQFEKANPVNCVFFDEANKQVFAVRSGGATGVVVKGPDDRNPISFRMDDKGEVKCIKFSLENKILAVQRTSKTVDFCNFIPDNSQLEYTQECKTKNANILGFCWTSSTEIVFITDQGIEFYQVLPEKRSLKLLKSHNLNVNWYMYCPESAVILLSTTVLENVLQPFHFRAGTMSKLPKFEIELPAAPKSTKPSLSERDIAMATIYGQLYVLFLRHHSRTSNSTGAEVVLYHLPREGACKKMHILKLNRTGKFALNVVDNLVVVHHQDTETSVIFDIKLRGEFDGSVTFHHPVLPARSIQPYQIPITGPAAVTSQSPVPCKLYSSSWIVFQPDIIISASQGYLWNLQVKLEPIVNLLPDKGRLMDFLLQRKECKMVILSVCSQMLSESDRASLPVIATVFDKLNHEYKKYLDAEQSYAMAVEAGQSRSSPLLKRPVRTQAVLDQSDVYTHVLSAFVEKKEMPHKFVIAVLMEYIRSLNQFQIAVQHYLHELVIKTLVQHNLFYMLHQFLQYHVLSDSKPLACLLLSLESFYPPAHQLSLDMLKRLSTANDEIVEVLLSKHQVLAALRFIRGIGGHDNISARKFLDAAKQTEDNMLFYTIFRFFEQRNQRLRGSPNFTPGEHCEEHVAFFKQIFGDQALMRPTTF
Chain of UniProt P05543 (P05543 whole entry, looked up): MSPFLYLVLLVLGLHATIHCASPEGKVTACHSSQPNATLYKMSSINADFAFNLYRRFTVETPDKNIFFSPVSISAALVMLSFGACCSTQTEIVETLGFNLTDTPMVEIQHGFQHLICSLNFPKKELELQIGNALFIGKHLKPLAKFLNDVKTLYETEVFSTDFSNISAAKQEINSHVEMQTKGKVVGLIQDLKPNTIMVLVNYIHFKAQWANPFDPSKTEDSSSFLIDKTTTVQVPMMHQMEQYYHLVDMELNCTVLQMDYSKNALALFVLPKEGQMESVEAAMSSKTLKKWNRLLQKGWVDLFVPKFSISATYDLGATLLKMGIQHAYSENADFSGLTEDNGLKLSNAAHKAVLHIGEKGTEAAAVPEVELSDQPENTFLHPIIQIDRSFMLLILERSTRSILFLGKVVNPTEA
Chain of UniProt Q96ER3 (Q96ER3 whole entry, looked up): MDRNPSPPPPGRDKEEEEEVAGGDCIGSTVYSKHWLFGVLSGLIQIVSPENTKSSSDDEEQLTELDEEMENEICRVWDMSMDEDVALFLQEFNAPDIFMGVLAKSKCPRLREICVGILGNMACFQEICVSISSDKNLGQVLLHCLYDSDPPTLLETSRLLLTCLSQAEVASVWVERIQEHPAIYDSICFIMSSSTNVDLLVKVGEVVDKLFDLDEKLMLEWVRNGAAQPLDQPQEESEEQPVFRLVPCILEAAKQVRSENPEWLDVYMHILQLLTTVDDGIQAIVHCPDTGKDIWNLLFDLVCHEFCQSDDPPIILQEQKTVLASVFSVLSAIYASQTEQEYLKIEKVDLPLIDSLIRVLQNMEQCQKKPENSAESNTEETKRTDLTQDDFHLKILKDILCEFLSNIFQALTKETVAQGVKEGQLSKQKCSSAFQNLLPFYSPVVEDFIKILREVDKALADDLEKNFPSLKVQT
Chain of UniProt Q9NR46 (Q9NR46 whole entry, looked up): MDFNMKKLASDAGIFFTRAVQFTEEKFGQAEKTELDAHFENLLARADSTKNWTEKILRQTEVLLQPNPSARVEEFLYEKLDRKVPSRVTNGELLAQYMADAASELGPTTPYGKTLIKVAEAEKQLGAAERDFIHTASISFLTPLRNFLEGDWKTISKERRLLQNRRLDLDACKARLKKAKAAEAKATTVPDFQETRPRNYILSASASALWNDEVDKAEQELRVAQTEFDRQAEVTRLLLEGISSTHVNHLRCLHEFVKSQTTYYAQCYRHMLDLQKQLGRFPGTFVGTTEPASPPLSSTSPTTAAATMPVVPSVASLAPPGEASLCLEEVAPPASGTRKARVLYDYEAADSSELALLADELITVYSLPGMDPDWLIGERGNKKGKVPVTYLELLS
Chain of UniProt Q8TBN0 (Q8TBN0 whole entry, looked up): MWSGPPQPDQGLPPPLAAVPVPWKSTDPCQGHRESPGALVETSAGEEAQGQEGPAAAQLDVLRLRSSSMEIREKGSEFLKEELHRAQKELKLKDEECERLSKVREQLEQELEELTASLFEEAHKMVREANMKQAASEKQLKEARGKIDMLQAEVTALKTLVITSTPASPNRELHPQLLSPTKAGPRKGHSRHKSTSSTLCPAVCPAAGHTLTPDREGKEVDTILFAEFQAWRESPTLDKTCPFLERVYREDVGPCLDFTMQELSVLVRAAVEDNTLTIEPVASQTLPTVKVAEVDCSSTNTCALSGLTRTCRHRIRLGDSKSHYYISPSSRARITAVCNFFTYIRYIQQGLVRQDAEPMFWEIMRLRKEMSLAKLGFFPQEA
Chain of UniProt P63208 (P63208 whole entry, looked up): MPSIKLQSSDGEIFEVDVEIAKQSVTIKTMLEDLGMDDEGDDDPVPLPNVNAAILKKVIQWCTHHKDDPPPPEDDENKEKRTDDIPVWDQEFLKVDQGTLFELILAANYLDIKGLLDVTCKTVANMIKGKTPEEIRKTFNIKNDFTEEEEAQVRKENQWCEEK

Target | log2 fold change
RARS (UniProt P54136) | -0.087 (inactive)
RDH11 (UniProt Q8TC12) | 0.032 (inactive)
RPS15 (UniProt P62841) | -0.114 (inactive)
RPS18 (UniProt P62269) | -0.099 (inactive)
RETSAT (UniProt Q6NUM9) | -0.09 (inactive)
RMC1 (UniProt Q96DM3) | 0.038 (inactive)
SAAL1 (UniProt Q96ER3) | 0.019 (inactive)
RPA1 (UniProt P27694) | -0.026 (inactive)
RAC1 (UniProt P63000) | -0.053 (inactive)
SDHC (UniProt Q99643) | 0.095 (inactive)
SERPINA7 (UniProt P05543) | 0.095 (inactive)

Compound: C=CC(=O)N1CCC[C@@H](n2nc(-c3ccc(Oc4ccccc4)cc3)c3c(N)ncnc32)C1 [ibrutinib]
Assay: as above
Method in brief: as §1

Target | log2 fold change
ROCK2 (UniProt O75116) | -0.052 (inactive)
SCCPDH (UniProt Q8NBX0) | 0.061 (inactive)
RB1 (UniProt P06400) | 0.025 (inactive)
RAB3IL1 (UniProt Q8TBN0) | -0.009 (inactive)
SDCBP (UniProt O00560) | 0.139 (inactive)
RTN4IP1 (UniProt Q8WWV3) | 0.214 (inactive)
SGPL1 (UniProt O95470) | -0.018 (inactive)
RPS14 (UniProt P62263) | 0.03 (inactive)
RAD51 (UniProt Q06609) | 0.013 (inactive)
SH3GLB2 (UniProt Q9NR46) | 0.004 (inactive)
RPS5 (UniProt P46782) | 0.045 (inactive)
RAD50 isoform 2 (UniProt Q92878) | -0.004 (inactive)
RPS13 (UniProt P62277) | 0.035 (inactive)
RHOA (UniProt P61586) | -0.015 (inactive)
SLC12A9 (UniProt Q9BXP2) | -0.001 (inactive)
SCG3 (UniProt Q8WXD2) | 0.035 (inactive)
RSF1 (UniProt Q96T23) | -0.054 (inactive)

Target | log2 fold change
RPS3 (UniProt P23396) | 0.02 (inactive)
RPS6KA1 isoform 2 (UniProt Q15418) | -0.062 (inactive)
RRAGC (UniProt Q9HB90) | -0.009 (inactive)
SERINC3 (UniProt Q13530) | -0.01 (inactive)
RBM25 (UniProt P49756) | 0.01 (inactive)
SKP1 (UniProt P63208) | 0.054 (inactive)
RARS (UniProt P54136) | -0.024 (inactive)
RDH11 (UniProt Q8TC12) | 0.067 (inactive)
RPS15 (UniProt P62841) | 0.11 (inactive)
RPS18 (UniProt P62269) | 0.053 (inactive)
RETSAT (UniProt Q6NUM9) | 0.042 (inactive)
RMC1 (UniProt Q96DM3) | 0.03 (inactive)
SAAL1 (UniProt Q96ER3) | -0.035 (inactive)
RPA1 (UniProt P27694) | -0.022 (inactive)
RAC1 (UniProt P63000) | 0.036 (inactive)
SDHC (UniProt Q99643) | 0.004 (inactive)
SERPINA7 (UniProt P05543) | 0.229 (inactive)

Compound: CC(=O)c1cnc2ccc(-c3cc(Cl)c(O)c(Cl)c3)nc2c1N[C@H]1CC[C@H](CN(C)C)CC1
Assay: as above
Method in brief: as §1

Target | log2 fold change
ROCK2 (UniProt O75116) | -0.137 (inactive)
SCCPDH (UniProt Q8NBX0) | 0.031 (inactive)
RB1 (UniProt P06400) | -0.761 (active)
RAB3IL1 (UniProt Q8TBN0) | 0.018 (inactive)
SDCBP (UniProt O00560) | -0.02 (inactive)
RTN4IP1 (UniProt Q8WWV3) | -0.326 (inactive)
SGPL1 (UniProt O95470) | -0.045 (inactive)
RPS14 (UniProt P62263) | 0.079 (inactive)
RAD51 (UniProt Q06609) | -0.061 (inactive)
SH3GLB2 (UniProt Q9NR46) | -0.047 (inactive)
RPS5 (UniProt P46782) | 0.083 (inactive)
RAD50 isoform 2 (UniProt Q92878) | -0.099 (inactive)
RPS13 (UniProt P62277) | 0.103 (inactive)
RHOA (UniProt P61586) | 0.047 (inactive)
SLC12A9 (UniProt Q9BXP2) | 0.016 (inactive)
SCG3 (UniProt Q8WXD2) | -0.107 (inactive)
RSF1 (UniProt Q96T23) | 0.043 (inactive)

Target | log2 fold change
RPS3 (UniProt P23396) | 0.051 (inactive)
RPS6KA1 isoform 2 (UniProt Q15418) | -0.167 (inactive)
RRAGC (UniProt Q9HB90) | -0.057 (inactive)
SERINC3 (UniProt Q13530) | -0.027 (inactive)
RBM25 (UniProt P49756) | -0.032 (inactive)
SKP1 (UniProt P63208) | 0.03 (inactive)
RARS (UniProt P54136) | 0.12 (inactive)
RDH11 (UniProt Q8TC12) | -0.145 (inactive)
RPS15 (UniProt P62841) | -0.042 (inactive)
RPS18 (UniProt P62269) | 0.052 (inactive)
RETSAT (UniProt Q6NUM9) | 0.01 (inactive)
RMC1 (UniProt Q96DM3) | -0.026 (inactive)
SAAL1 (UniProt Q96ER3) | 0.578 (active)
RPA1 (UniProt P27694) | -0.03 (inactive)
RAC1 (UniProt P63000) | 0.038 (inactive)
SDHC (UniProt Q99643) | 0.025 (inactive)
SERPINA7 (UniProt P05543) | 0.227 (inactive)
